Laboratory results reported in PubChem BioAssay (NCATS).
Results filed as inconclusive are left out. Activity calls are given as the source filed them. Unless noted, calls follow the shape of the dose curve; as a rule, active = well fitted curve in the direction sought with a large enough effect; inconclusive = small, poorly fitted or top-dose-only effect, or another doubt; inactive = no such curve, though single readings can be large; an effect the other way counts as inactive or inconclusive.

How the values were obtained:
[1] = Quantitative High-Throughput drug screen in 47 multiple myeloma cell lines against the NCATS MIPE library collection: XG1_PLB cell viability assay (AID 1919866); also: nearly all actives have a fitted effect of over 35% in size; also: potency is read from the fitted curve at half-maximal effect
Method in brief: (§1)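 Myeloma cells (500/well) treated with MIPE 4.0 compounds for 48 h at 37 °C, 5% CO2. Viability read as ATP via CellTiter-Glo luminescence after 5 min at RT; DMSO-only wells = 100%, media-only = 0% viability.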

[2] = Quantitative High-Throughput drug screen in 47 multiple myeloma cell lines against the NCATS MIPE library collection: VP6_DJ cell viability assay (AID 1919867); also: nearly all actives have a fitted effect of over 40% in size; also: potency is read from the fitted curve at half-maximal effect
Method in brief: as §1

[3] = Quantitative High-Throughput drug screen in 47 multiple myeloma cell lines against the NCATS MIPE library collection: PE2_PLB cell viability assay (AID 1919869); also: nearly all actives have a fitted effect of over 35% in size; also: potency is read from the fitted curve at half-maximal effect
Method in brief: as §1

[4] = Quantitative High-Throughput drug screen in 47 multiple myeloma cell lines against the NCATS MIPE library collection: PCM6_Riken cell viability assay (AID 1919870); also: nearly all actives have a fitted effect of over 30% in size; also: potency is read from the fitted curve at half-maximal effect
Method in brief: as §1

[5] = Quantitative High-Throughput drug screen in 47 multiple myeloma cell lines against the NCATS MIPE library collection: OPM2_DSMZ cell viability assay (AID 1919872); also: nearly all actives have a fitted effect of over 30% in size; also: potency is read from the fitted curve at half-maximal effect
Method in brief: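 Approved and investigational drugs from MIPE 4.0 were added by pin tool to 500 cells per well. After 48 hours at 37C, ATP-based CellTiter-Glo luminescence indicated remaining viability.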

[6] = Quantitative High-Throughput drug screen in 47 multiple myeloma cell lines against the NCATS MIPE library collection: KMS11_JCRBsus cell viability assay (AID 1919873); also: nearly all actives have a fitted effect of over 50% in size; also: potency is read from the fitted curve at half-maximal effect
Method in brief: as §1

[7] = Quantitative High-Throughput drug screen in 47 multiple myeloma cell lines against the NCATS MIPE library collection: KMS28BM_JCRB cell viability assay (AID 1919874); also: nearly all actives have a fitted effect of over 35% in size; also: potency is read from the fitted curve at half-maximal effect
Method in brief: as §1

[8] = qHTS drug screen for cell cycle checkpoint inhibitors in PARPi-resistant BRCA-mutant ovarian cancer cell lines. (AID 1963452; calls by dose curve; also: potency is read from the fitted curve at half-maximal effect); conditions: PEO1/OlaR viability, CellTiter-Glo luminescence, 96 h; for Z-AUC: stronger effect = lower value
Method in brief: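 PEO1, PEO4 and PEO1/OlaR ovarian cancer cells, 600 per well, exposed 96 h at 37C to a dilution series. Viability read by CellTiter-Glo luminescence, normalized to DMSO and empty wells; activity summarized as Z-AUC.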

[9] = Quantitative High-Throughput drug screen in 47 multiple myeloma cell lines against the NCATS MIPE library collection: RPMI8226_ATCC cell viability assay (AID 1919871); also: nearly all actives have a fitted effect of over 30% in size; also: potency is read from the fitted curve at half-maximal effect
Method in brief: as §1

[10] = qHTS profiling for inhibitors of Plasmodium falciparum proliferation (AID 504749);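 also: 0% = DMSO vehicle and full inhibition = artemisinin control; nearly all actives have a fitted effect of over 60% in size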; conditions: P. falciparum in erythrocytes, SYBR Green DNA, 72 h, at 28.7 µM (top of the series)
Method in brief: (§2)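 P. falciparum-infected erythrocytes (0.3% parasitemia, 2.5% hematocrit final) were exposed to compounds for 72 h at 37 C in 5% CO2, then lysed with SYBR Green buffer overnight at room temperature; parasite DNA fluorescence was normalized to artemisinin and DMSO controls.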

3D7 = experiment: as above; conditions: P. falciparum in erythrocytes, SYBR Green DNA, 72 h; series mostly up to 28.7 µM
Method in brief: as §2

AA1029 = experiment: as above; conditions: P. falciparum in erythrocytes, SYBR Green DNA, 72 h; series mostly up to 28.7 µM
Method in brief: as §2

AS120 = experiment: as above; conditions: P. falciparum in erythrocytes, SYBR Green DNA, 72 h; series mostly up to 28.7 µM
Method in brief: as §2

ATS189 = experiment: as above; conditions: P. falciparum in erythrocytes, SYBR Green DNA, 72 h; series mostly up to 28.7 µM
Method in brief: as §2

ATS95 = experiment: as above; conditions: P. falciparum in erythrocytes, SYBR Green DNA, 72 h; series mostly up to 28.7 µM
Method in brief: as §2

C2A = experiment: as above; conditions: P. falciparum in erythrocytes, SYBR Green DNA, 72 h; series mostly up to 28.7 µM
Method in brief: as §2

CP185 = experiment: as above; conditions: P. falciparum in erythrocytes, SYBR Green DNA, 72 h; series mostly up to 28.7 µM
Method in brief: as §2

[11] = qHTS for identification of novel therapeutic agents for treatment of microphthalmiaassociated transcription factor (MiT) renal cell carcinoma (RCC) (AID 1963991); conditions: CellTiter-Glo, 48 h, stronger effect = lower value
Method in brief: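 Viability of three TFE3-fusion renal carcinoma lines measured by CellTiter-Glo after 48 h treatment with each of 1912 compounds at 11 concentrations. Responses scaled between DMSO (100%) and empty wells (0%) before curve fitting.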

7G8 = experiment: qHTS profiling for inhibitors of Plasmodium falciparum proliferation (AID 504749);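 also: 0% = DMSO vehicle and full inhibition = artemisinin control; nearly all actives have a fitted effect of over 60% in size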; conditions: P. falciparum in erythrocytes, SYBR Green DNA, 72 h; series mostly up to 28.7 µM
Method in brief: as §2

[12] = measured here: PEO1 parental Z-AUC
[13] = TFE3-RCC UOK109 viability, measured here: UOK109 Z-AUC
[14] = TFE3-RCC viability, measured here: UOK124 Z-AUC
[15] = TFE3-RCC viability, measured here: UOK145 Z-AUC

Cc1nc(Nc2n[nH]c3c2CN(C(=O)N[C@H](CN(C)C)c2ccccc2)C3(C)C)c2sccc2n1
active: Potency [1] 296 nM | Potency [2] 372 nM | Potency [3] 833 nM | Potency [4] 1870 nM | Potency [5] 3720 nM | Potency [6] 37.2 nM | Potency [7] 37.2 nM
inactive: Z-AUC [8] -0.766
-0.524: Z-AUC [8, 12]
-1.06: Z-AUC ([8]; measured here: PEO4 Z-AUC)

CC1(C)O[C@@H]2C[C@@H]3[C@H]4C[C@@H](F)C5=CC(=O)C=C[C@]5(C)[C@@]4(F)[C@@H](O)C[C@]3(C)[C@]2(C(=O)CO)O1
inactive: Potency [1] | Potency [2] | Potency [5] | activity, negative = inhibition ([10]; parasite line A) 4.83% | activity, negative = inhibition ([10]; parasite line B) 2.94% | Potency (3D7) | Potency (AA1029) | Potency (AS120) | Potency (ATS189) | Potency (ATS95) | Potency (C2A) | Potency (CP185)
active: Potency [3] 1180 nM | Potency [9] 8.3 nM | Potency [6] 4.2 nM

C=CC(=O)Nc1cccc(Oc2nc(Nc3ccc(N4CCN(C)CC4)cc3OC)ncc2Cl)c1
-0.954: Z-AUC ([8]; measured here: PEO4 Z-AUC)
active: Potency [1] 4.7 nM | Potency [2] 18.7 nM | Potency [3] 526 nM | Potency [4] 7430 nM | Potency [6] 13200 nM | Potency [7] 20900 nM
-0.879: Z-AUC [8, 12]
inactive: Z-AUC [8] -0.915

COc1cccc2nc(-c3cccs3)nc(NN3C(=O)C=C(C)C3=O)c12
-2.06: Z-AUC ([8]; measured here: PEO4 Z-AUC)
-1.8: Z-AUC [8, 12]
active: Potency [1] 26.4 nM | Potency [2] 37.2 nM | Potency [3] 418 nM | Potency [4] 41.8 nM | Potency [5] 1480 nM | Potency [6] 8.3 nM | Potency [7] 33.2 nM | Potency [8] 4360 nM

O=C(O)CO.[NH2-].[NH2-].[Pt+2]
inactive: Potency [1] | Potency [2] | Potency [3] | Potency [4] | Potency [5] | Potency [6] | Potency [7] | activity, negative = inhibition ([10]; parasite line A) 12% | activity, negative = inhibition ([10]; parasite line B) 15.6% | Potency (3D7) | Potency (7G8) | Potency (AA1029) | Potency (AS120) | Potency (ATS189) | Potency (ATS95) | Potency (C2A) | Potency (CP185)
1.18: z-score [11, 15]
1.56: z-score [11, 14]
0.642: z-score [11, 13]

O=C(NCCCNc1nc(Nc2cccc(NC(=O)N3CCCC3)c2)ncc1I)c1cccs1
0.426: Z-AUC ([8]; measured here: PEO4 Z-AUC)
inactive: Z-AUC [8] 1.15
active: Potency [1] 1050 nM | Potency [2] 2090 nM | Potency [3] 1180 nM | Potency [4] 5260 nM | Potency [5] 16600 nM
1.02: Z-AUC [8, 12]

COc1cc2c(cc1-c1c(C)noc1C)ncc1[nH]c(=O)n([C@H](C)c3ccccn3)c12
-1.04: Z-AUC [8, 12]
active: Potency [1] 5900 nM | Potency [2] 833 nM | Potency [3] 14800 nM | Potency [4] 6620 nM | Potency [9] 7430 nM | Potency [6] 264 nM | Potency [7] 332 nM
inactive: Z-AUC [8] -1.31
-1.54: Z-AUC ([8]; measured here: PEO4 Z-AUC)

COc1cccc(Nc2c(C(N)=O)cnc3c(C)cc(S(=O)(=O)c4cccc(C(=O)N(C)C)c4)cc23)c1
inactive: Potency [1] | Potency [2] | Potency [3] | Potency [4] | Potency [5] | Potency [6] | Potency [7] | Z-AUC [8] -0.363
0.957: z-score [11, 15]
0.911: z-score [11, 14]
0.84: Z-AUC [8, 12] | Z-AUC ([8]; measured here: PEO4 Z-AUC)
1.38: z-score [11, 13]

CN(C)c1nc(Cc2ccc(NC(=O)c3ccc4ccccc4c3)cc2)nc(Cl)c1CC(=O)O
0.743: z-score [11, 13]
0.756: z-score [11, 15]
inactive: Potency [1] | Potency [2] | Potency [3] | Potency [4] | Potency [9] | Potency [5] | Potency [7]
0.693: z-score [11, 14]

Fc1cc(-c2cccc3ncc(-c4cnn(C5CCNCC5)c4)nc23)cc(F)c1CN1CCOCC1
active: Potency [1] 7430 nM | Potency [2] 9350 nM | Potency [3] 8330 nM | Potency [4] 7430 nM | Potency [9] 20900 nM | Potency [6] 9350 nM | Potency [7] 26400 nM

COc1cc2c(Nc3ccc(NC(=O)c4ccccc4)cc3)ncnc2cc1OCCCN1CCOCC1
0.378: Z-AUC [8, 12]
inactive: Z-AUC [8] 0.665
active: Potency [1] 20900 nM | Potency [2] 14800 nM | Potency [3] 20900 nM | Potency [4] 16600 nM | Potency [9] 23500 nM | Potency [6] 10500 nM
-0.00174: Z-AUC ([8]; measured here: PEO4 Z-AUC)

O=C(Nc1cn[nH]c1-c1nc2ccc(CN3CCOCC3)cc2[nH]1)NC1CC1
-1.9: Z-AUC ([8]; measured here: PEO4 Z-AUC)
active: Potency [1] 148 nM | Potency [2] 2960 nM | Potency [3] 935 nM | Potency [4] 2640 nM | Potency [5] 4690 nM | Potency [6] 1320 nM | Potency [7] 1050 nM | Potency [8] 871 nM
-1.15: Z-AUC [8, 12]

COC(=O)Nc1ccc(-c2nc(N3CCOCC3)c3cnn(C4CCN(Cc5cccnc5)CC4)c3n2)cc1
active: Potency [1] 23.5 nM | Potency [2] 46.9 nM | Potency [4] 526 nM | Potency [9] 11.8 nM | Potency [5] 296 nM | Potency [6] 29.6 nM | Potency [7] 418 nM
inactive: Z-AUC [8] -0.964
-0.944: Z-AUC ([8]; measured here: PEO4 Z-AUC)
-0.853: Z-AUC [8, 12]
